The values that follow come from PubChem BioAssay (NCATS).

Results filed as inconclusive are left out. Calls of active or inactive are those of the source. The call rests on the fitted dose curve; in most records, active means well fitted curve in the direction sought with a large enough effect; inconclusive means small, poorly fitted or top-dose-only effect, or another doubt; inactive means no such curve, though single readings can be large; an effect the other way counts as inactive or inconclusive.

For assay [1], the target named is Cytochrome P450 3A7 (Homo sapiens) (UniProt P24462). The assay is described as follows: Cytochrome P450 family 3 subfamily A member 7 (CYP3A7) small molecule antagonists: luciferase biochemical qHTS assay (AID 1963596). Further: on the % scale 0 is the no-effect control and ±100 the full control effect; nearly all actives have a fitted effect of over 40% in size. Particulars: P450-Glo CYP3A7 enzyme luminescence, 1 h; series mostly up to 57.4 µM. In short, it runs like this: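 P450-Glo luminescent assay: CYP3A7 enzyme converts a proluciferin substrate to luciferin, detected by luciferase reagent; light proportional to activity. Compounds in DMSO preincubated 10 min with enzyme-substrate mix at room temperature, then NADPH regeneration added for 1 h.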
Chain of Cytochrome P450 3A7 (Homo sapiens) (P24462 whole entry, looked up): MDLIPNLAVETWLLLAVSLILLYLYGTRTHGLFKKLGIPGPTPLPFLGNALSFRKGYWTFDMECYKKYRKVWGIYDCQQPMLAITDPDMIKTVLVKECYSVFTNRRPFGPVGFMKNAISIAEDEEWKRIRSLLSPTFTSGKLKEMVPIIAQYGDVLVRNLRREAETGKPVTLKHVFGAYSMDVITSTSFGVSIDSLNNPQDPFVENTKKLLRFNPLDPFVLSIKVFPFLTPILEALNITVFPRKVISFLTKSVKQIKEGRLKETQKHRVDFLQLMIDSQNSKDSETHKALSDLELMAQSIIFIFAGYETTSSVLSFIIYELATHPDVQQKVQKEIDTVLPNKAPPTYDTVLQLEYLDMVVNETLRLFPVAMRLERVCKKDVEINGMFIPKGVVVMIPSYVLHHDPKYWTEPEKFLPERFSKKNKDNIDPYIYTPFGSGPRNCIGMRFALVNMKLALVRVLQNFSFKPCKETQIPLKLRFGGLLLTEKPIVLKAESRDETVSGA

The nature of assay [2]: Cellular viability qHTS for adrenocortical cancer (ACC) cell line SW-13 (AID 1963989).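 Further: cells grown in serum-free medium with ITS supplement; on the % scale 0 is the no-effect control and ±100 the full control effect; nearly all actives have a fitted effect of over 65% in size.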 Particulars: SW-13 ACC cells viability, CellTiter-Glo, 48 h; activity (max response): hits give low values. In short, it runs like this:
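IC50 and maximal-response values come from four-parameter logistic fits of titration data. SW-13 cells in serum-free medium received compounds (up to 46 uM final) for 48 h before CellTiter-Glo luminescence.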
In general terms: Quantitative high-throughput screening tests each substance at several concentrations.

The nature of assay [3]: Cellular viability qHTS for adrenocortical cancer (ACC) cell line NCI-H295R (AID 1963990).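 Further: 0% = DMSO only wells and -100% = full killing with cytotoxic reference compound; nearly all actives have a fitted effect of over 60% in size.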 Particulars: CellTiter-Glo ATP luminescence, 48 h; series mostly up to 46.1 µM. In short, it runs like this:
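Adrenocortical carcinoma cells, suspended at 300 000 cells/mL in serum-free DMEM plus ITS, rested overnight before pin transfer of compound. After two days' incubation, ATP-dependent luminescence was recorded and curve-fitted.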

Turning to `CO[C@@H]1[C@@H](O[C@@H]2O[C@H](C)[C@@H](O[C@H]3C[C@@](C)(O)[C@@H](O)[C@H](C)O3)[C@H](N(C)C)[C@H]2O)[C@@H](CC=O)C[C@@H](C)[C@@H](O[C@@H]2CC[C@H](N(C)C)[C@@H](C)O2)/C=C/C=C/C[C@@H](C)OC(=O)C[C@H]1OC(C)=O`, the Potency result in assay [1] and in assay [3] was “inactive” in each case. Moreover, in assay [2], the activity (max response) is -1.59% (inactive).

As for `CCCC(=O)O[C@]1(C(=O)COC(=O)CC)CC[C@H]2[C@@H]3CCC4=CC(=O)CC[C@]4(C)[C@H]3[C@@H](O)C[C@@]21C`, the Potency result in assay [1] and in assay [3] was “inactive” in each case.

On to `O=C(O)c1cn(C2CC2)c2cc(Cl)c(F)cc2c1=O`, for which the Potency entry in assay [1] and in assay [3] was “inactive” throughout. Also, in assay [2], the activity (max response) was 13.4% (inactive).

For `CCOC(=O)c1ccc(O)cc1`, the Potency result in assay [1] and in assay [3] was “inactive” in each case. Moreover, in assay [2], the activity (max response) was 9.4% (inactive).

In the case of `CC(C)(C)c1ccc(C(=O)CCCCl)cc1`, the Potency result in assay [1] and in assay [3] was “inactive” each time.

For `O=C(O)Cc1ccc2c(c1)C(=O)c1ccccc1CO2`, the Potency entry in assay [1] and in assay [3] was “inactive” each time. Further, the activity (max response) in assay [2] is 11.3% (inactive).

Regarding `CC1c2ccccc2CN1NC(=O)c1ccc(Cl)c(S(N)(=O)=O)c1` (configuration not stated), the Potency result in assay [1] and in assay [3] was “inactive” in each case. The activity (max response) in assay [2] was -11.8% (inactive).

In the case of `CO/N=C(/C(=O)N[C@@H]1C(=O)N2C(C(=O)O)=C(Cn3nnc(C)n3)CS[C@H]12)c1csc(N)n1`, the Potency result in assay [1] and in assay [3] was “inactive” in each case.

Take `O=C(O)c1[nH]n(-c2ccc(S(=O)(=O)O)cc2)c(=O)c1N=Nc1ccc(S(=O)(=O)O)cc1`: the Potency result in assay [1] and in assay [3] was “inactive” each time. Also, the activity (max response) in assay [2] is 6.82% (inactive).

As to `CO[C@@]1(NC(=O)Cc2cccs2)C(=O)N2C(C(=O)O)=C(COC(N)=O)CS[C@@H]21`, the Potency result in assay [1] and in assay [3] was “inactive” each time. Besides, in assay [2], the activity (max response) was 12.4% (inactive).
